Measurements as given in PubChem BioAssay (EPA / NIEHS).
The source made the active and inactive calls. The calls were made as follows: active = hit-call score of the fitted dose curve at least 0.9, where 1 is the maximum; inactive = score below 0.9.

experiment: ATG_E_Box_CIS: Attagene CIS-FACTORIAL HepG2 Assay for human Enhancer Box (E-box) (AID 2282936); details: HepG2 E-box cis-reporter transcription, actives raise or lower the signal
Protocol: ATG_CIS is a cell-based, multiplexed-readout assay that uses HepG2, a human liver cell line, with measurements taken at 24 hours after chemical dosing in a 24-well plate.ATG_E_Box_CIS is one of 52 assay component(s) measured or calculated from the ATG_CIS assay. It is designed to make measurements of mRNA induction, a form of inducible reporter, as detected with fluorescence intensity signals by Reverse transcription polymerase chain reaction (RT-PCR) and Capillary electrophoresis technology.Data from the assay component ATG_E_Box_CIS was analyzed into 1 assay endpoint. This assay endpoint, ATG_E_Box_CIS, was analyzed with bidirectional fitting relative to DMSO as the negative control and baseline of activity. Using a type of inducible reporter, measures of mRNA for gain or loss-of-signal activity can be used to understand the reporter gene at the transcription factor-level as they relate to the gene USF1. Furthermore, this assay endpoint can be referred to as a primary readout, because this assay has produced multiple assay endpoints where this one serves a reporter gene function. To generalize the intended target to other relatable targets, this assay endpoint is annotated to the dna binding intended target family, where the subfamily is basic helix-loop-helix protein.
Human liver HepG2 cells are transiently transfected with multiple reporter transcription units (MRTUs) in 6-well plates using FuGene 6 reagent (Roche; 3 ml FuGene/1 mg DNA). The MRTU constructs are regulated by a cis-regulating element (promoter). […] A major difference between the CIS and TRANS system is that in CIS activities of endogenous TFs are measured, whereas the TRANS assay evaluates changes in activities of exogenous, chimeric NR-Gal4 proteins. […] At the end of 24 hour incubation, total RNA was isolated using TriZol reagent (Invitrogen). The isolated RNA is then reverse-transcribed using oligo(dT) primer and Mo-MLV reverse transcriptase (Invitrogen) with DNAse I (Ambion) treatment for 30 min. The one-tenth of the produced cDNA was amplified by PCR using Taq DNA polymerase (Invitrogen) and two reporter sequence-specific primers. The PCR products were fluorescently labeled by primer extension with 6-arboxyfluorescein (6-FAM) 5'-labeled reporter sequence-specific primer (2 min at 95 C, 20 s at 68 C and 10 min at 72 C) and these products were digested with 5U of HpaI (New England Biolabs) for 2h at 37 C. The fragments were purified using Qiaquick PCR columns (Qiagen), analyzed on an ABI 3130xL genetic analyzer (Applied Biosystems) with peak positions identified by using a set of X-rhodamine (ROX)-labeled MapMarker1000 molecular weight standards (BioVentures). The raw capillary electrophoresis data was processed using Attagraph software (Attagene).

outcome, inactive:
CCOC(=O)c1ccccc1OC
O=P(c1ccccc1)(c1ccccc1)c1ccccc1
CCCc1c(OCCCOc2ccc(OCC(=O)O)cc2)ccc(C(C)=O)c1O
CC(C)[C@H]1CC[C@@H](C)CC1=O
C=CC(=O)OCCOCCOCC
CCCCOCCOCCSC#N
CSc1nnc(C(C)(C)C)c(=O)[nH]1
COc1ccc(O)cc1
CCCCCCCCCC=O
CC(=O)/C=C/C1=C(C)CCCC1(C)C
COc1ccc(OC)c(OC)c1
Cc1ccc2sc3cccc(C)c3c2c1
CCc1ccc(C=O)cc1
CC(=O)Nc1ccc(C)cc1C
CC(C)(CO)[N+](=O)[O-]
OCC(CO)(CO)COCC(CO)(CO)CO
CCN(CC)c1ccc2c(-c3ccccc3C(=O)O)c3ccc(=[N+](CC)CC)cc-3oc2c1
O=C1C(c2[nH]c3ccc(S(=O)(=O)O)cc3c2O)=Nc2ccc(S(=O)(=O)O)cc21
O=C[C@@H](O)[C@H](O)[C@H](O)CO
CCCCCC(=O)OCCc1ccccc1
ClCCCl
CCN(CC)c1ccc(C(=C2C=CC(=[N+](CC)CC)C=C2)c2ccc(S(=O)(=O)O)cc2S(=O)(=O)[O-])cc1
COC(=O)c1ccc(C)cc1
CCN(CC)CCOC(=O)c1ccc(N)cc1
CCCCOCCOCCOCCOCCO
CC(=O)O[C@H](CC(=O)[O-])C[N+](C)(C)C
O=CCCc1ccccc1
CC(C)c1ccc(C(C)C)cc1
O=C1c2ccccc2C(=O)N1SC1CCCCC1
CCOC(=S)SSC(=S)OCC
CCCCCCCCCCCCCCCC(=O)O
O=C(O)c1snc(Cl)c1Cl
CC(=O)[O][Al][O]C(C)=O
CCCC(=O)c1cc(O)c(O)cc1O
Nc1cc(N)cc(C(=O)O)c1
CC(=O)c1c(C)cc(C(C)(C)C)cc1C
Cc1ccc2n[nH]nc2c1
Nc1cc([N+](=O)[O-])ccc1Cl
CCCCCCCCC=O
C=C[Si](OCC)(OCC)OCC
